Results on 35 compounds are retold here after PubChem BioAssay (EPA / NIEHS).

Each structure is given as a SMILES string. Records with an inconclusive call do not appear. Active and inactive are the calls of the source. Rule for the calls: active = hit-call score of the fitted dose curve at least 0.9, where 1 is the maximum; inconclusive = response in the unintended direction; inactive = score below 0.9.

Chain of Cytochrome P450 2C19 (Homo sapiens) (P33261 whole entry, looked up): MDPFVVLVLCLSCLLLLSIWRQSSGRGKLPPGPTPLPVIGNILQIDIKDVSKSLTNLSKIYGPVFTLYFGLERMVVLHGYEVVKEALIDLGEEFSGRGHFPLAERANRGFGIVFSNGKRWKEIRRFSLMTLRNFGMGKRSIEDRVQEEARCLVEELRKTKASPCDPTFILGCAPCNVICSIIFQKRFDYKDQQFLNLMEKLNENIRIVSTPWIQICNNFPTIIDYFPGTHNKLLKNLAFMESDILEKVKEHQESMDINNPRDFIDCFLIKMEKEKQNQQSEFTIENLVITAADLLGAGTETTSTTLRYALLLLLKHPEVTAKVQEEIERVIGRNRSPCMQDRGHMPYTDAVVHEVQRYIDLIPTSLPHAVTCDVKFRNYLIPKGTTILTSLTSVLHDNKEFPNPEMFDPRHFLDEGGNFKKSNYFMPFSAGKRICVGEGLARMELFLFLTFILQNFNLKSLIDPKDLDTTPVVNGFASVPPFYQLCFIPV

Read-out in the assay: Cytochrome P450 2C19 (Homo sapiens) (UniProt P33261)
In words: CLD_CYP2C19_6hr: CellzDirect (CLD) Gene Expression Assay for xenobiotic metabolism (CYP2C19) at 6 hours (AID 2283678). As for the experimental part: CLD_6hr is a cell-based, multiplexed-readout assay that uses hepatocyte, a human liver primary cell, with measurements taken at 6 hours after chemical dosing in a 96-well plate.CLD_CYP2C19_6hr is one of 16 assay component(s) measured or calculated from the CLD_6hr assay. It is designed to make measurements of mRNA induction, a form of inducible reporter, as detected with chemiluminescence signals by Quantitative Nuclease Protection Assay (qNPA) technology.Data from the assay component CLD_CYP2C19_6hr was analyzed at the endpoint, CLD_CYP2C19_6hr, in the positive analysis fitting direction relative to DMSO as the negative control and baseline of activity. Using a type of inducible reporter, gain-of-signal activity can be used to understand changes in the reporter gene as they relate to the gene CYP2C19. Furthermore, this assay endpoint can be referred to as a primary readout. To generalize the intended target to other relatable targets, this assay endpoint is annotated to the cyp intended target family, where subfamily is xenobiotic metabolism.
Human hepatocyte cultures were treated daily for two consecutive days with fresh dosing solutions containing appropriate concentrations of the 320 ToxCast chemicals (chemical identities were blinded to CellzDirect and other ToxCast collaborators), vehicle control (0.2% DMSO), and positive control inducers as summarized in Table 1. Due to the large number of treatment groups and chemicals examined, the ToxCast chemicals were divided into two groups (spanning two independent cultures of hepatocytes from separate donor preparations (Hu778: ToxCast plates 1 and 2; Hu776: ToxCast plates 3 and 4). Each preparation of human hepatocyte cultures was treated with respective vehicle control, medium only control, set of six positive controls/reference chemicals for the five hepatic receptor pathways, and a subset of eight of the ToxCast chemicals (indoxacarb, pyrithiobac-sodium, norflurazon, cyhalofop-butyl, methomyl, thiram, acetochlor, and propiconazole). These replicate data, coupled with internal replicates designed within the blinded ToxCast chemical library, provided additional data to evaluate interindividual differences between hepatocyte preparations and their potential impact on chemical profiles.Cell morphology and integrity were evaluated using phase-contrast microscopy as an indicator of hepatocyte cell health (Tyson & Green, 1987). Cultures for each treatment group (i.e., media, vehicle [0.2% DMSO], positive control inducers [multiple concentrations], and the ToxCast chemicals [multiple concentrations]) were observed and cell morphology was assessed relative to vehicle control cultures at each harvest time point (0, 6, 24, or 48 h). […] Images were evaluated at the conclusion of the study to assess changes in cell integrity and account for the effects of chemical exposure on uncharacteristic changes in concentration-dependent gene expression profiles. The results from these determinations of apparent cytotoxicity were annotated (yes/no) alongside the corresponding qNPA data for reference.At the conclusion of each treatment period, hepatocyte cultures (96-well) were washed with 1 volume of HBSS, lysed by addition of 25 ul ArrayPlate lysis buffer (HTG, Tucson, AZ), and 70 ul/well of Denaturation Oil, denatured by incubation at 95C for 10 min, and frozen at approximately -70C until analysis by nuclease protection assay (qNPA) (Roberts et al., 2007). For qNPA analysis, cell lysates were thawed at 50C for approximately 30 min, qNPA probes were added, and samples were incubated at 95C for 10 min to begin the detection process by denaturing the target RNA, dissociating the duplexes and secondary structure hybridization. At the conclusion of the hybridization period, S1 nuclease reagent was added to each sample to digest all nonprotected nucleotides at 50C for 60-90 min. […]
Regarding `COP(=O)(OC)O/C(C)=C/C(=O)N(C)C`, the compound was called inactive.

As for `COCC(=O)N(c1c(C)cccc1C)C(C)C(=O)OC` (stereo not given), the compound was called inactive.

Consider `CCOc1nc(F)cc2nc(S(=O)(=O)Nc3c(Cl)cccc3Cl)nn12`, for which the outcome was inactive.

For `CC(C)=CC1C(C(=O)OCc2coc(Cc3ccccc3)c2)C1(C)C` (stereo not given), the outcome was inactive.

With `OC(c1ccc(Cl)cc1)(c1ccc(Cl)cc1)C(Cl)(Cl)Cl`, the outcome was inactive.

`COc1cc(OC)nc(NC(=O)NS(=O)(=O)c2ncccc2OCC(F)(F)F)n1`: the outcome was inactive.

For `CN=C=S`, the outcome was inactive.

For the compound `CC1(C)CCC(=Cc2ccc(Cl)cc2)C1(O)Cn1cncn1` (stereo not given), the call was inactive.

With `O=C(O)c1c(Cl)ccc2cc(Cl)cnc12`, the compound was called inactive.

As for `O=c1n(Cl)c(=O)n(Cl)c(=O)n1Cl`, the compound was classed as inactive.

Consider `CNC(=O)N(C)c1nnc(C(C)(C)C)s1`, for which the compound was called inactive.

For `CC(C)C1(C)N=C(c2ncccc2C(=O)O)NC1=O` (stereo not given), the outcome was inactive.

`COC(=O)NC(=S)Nc1ccccc1NC(=S)NC(=O)OC`: the call was inactive.

As to `CCNC(=O)NC(=O)C(C#N)=NOC`, the outcome was inactive.

Regarding `C=C(C)CN(CC)c1c([N+](=O)[O-])cc(C(F)(F)F)cc1[N+](=O)[O-]`, the result was inactive.

For the compound `CCOc1nc(C(Cl)(Cl)Cl)ns1`, the call was inactive.

Turning to `CC(C)Oc1cccc(NC(=O)c2ccccc2C(F)(F)F)c1`, the call was inactive.

Consider `CCCCC(C#N)(Cn1cncn1)c1ccc(Cl)cc1` (stereo not given), for which the compound was called inactive.

For the compound `O=C(Nc1ccccc1-c1ccc(Cl)cc1)c1cccnc1Cl`, the compound was classed as inactive.

`Cc1ccc(N=CN(C)C=Nc2ccc(C)cc2C)c(C)c1`: the result was inactive.

`COP(=S)(OC)Oc1ccc([N+](=O)[O-])c(C)c1`: the call was inactive.

On to `COC(=O)c1c(C(F)F)nc(C(F)(F)F)c(C2=NCCS2)c1CC(C)C`, for which the result was inactive.

For `N#CN=C1SCCN1Cc1ccc(Cl)nc1`, the call was inactive.

With `CC1(C)CON(Cc2ccccc2Cl)C1=O`, the outcome was inactive.

Consider `COCc1cnc(C2=NC(C)(C(C)C)C(=O)N2)c(C(=O)O)c1` (stereo not given), for which the call was inactive.

For `CC(C)(C)C(=O)C(Oc1ccc(Cl)cc1)n1cncn1` (stereo not given), the call was inactive.

For `COC(=O)NS(=O)(=O)c1ccc(N)cc1`, the compound was called inactive.

Turning to `Nc1c(Cl)c(Cl)nc(C(=O)O)c1Cl`, the compound was called inactive.

`CCOP(=O)(OCC)Oc1nc(Cl)c(Cl)cc1Cl`: the compound was classed as inactive.

Consider `CSC(=O)c1c(C(F)F)nc(C(F)(F)F)c(C(=O)SC)c1CC(C)C`, for which the compound was called inactive.

On to `N#Cc1c(Cl)cccc1Cl`, for which the compound was classed as inactive.

In the case of `CC(C)N1C(=O)c2ccccc2NS1(=O)=O`, the call was inactive.

As for `CS(=O)(=O)c1cc(C(F)(F)F)ccc1C(=O)c1cnoc1C1CC1`, the compound was called inactive.

With `Clc1cccc(C(Cl)(Cl)Cl)n1`, the compound was classed as inactive.

Consider `CCOC(=O)C(C)OC(=O)c1cc(Oc2ccc(C(F)(F)F)cc2Cl)ccc1[N+](=O)[O-]` (stereo not given), for which the compound was classed as inactive.
